Here are results for three molecules from PubChem BioAssay (EPA / NIEHS).

Common to all, as to conditions: mRNA level, 48 h; actives raise or lower the signal
Read-out in assay [1]: JUN Transcription Factor, JUN (gene 3725)
The assay is described as follows: LTEA_HepaRG_JUN: Life Technologies and Expression Analysis (LTEA) Assay for JUN Transcription Factor using HepaRG (AID 2283513). A digest of the protocol:
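Differentiated HepaRG cells were exposed to chemicals for 48 h in serum-free induction medium, 8 concentrations from 100 uM in half-log steps, 0.5% DMSO vehicle, in duplicate. JUN mRNA was quantified by TaqMan qRT-PCR, normalized to ACTB, GAPDH, POLR2A.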

Read-out in assay [2]: Lipase C (LIPC), LIPC (gene 3990)
The assay is described as follows: LTEA_HepaRG_LIPC: Life Technologies and Expression Analysis (LTEA) Assay for Lipase C (LIPC) using HepaRG (AID 2283514). A digest of the protocol:
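Differentiated human HepaRG cells in serum-free induction medium were exposed in duplicate for 48 h to eight concentrations (top 100 uM, half-log steps, 0.5% DMSO). LIPC mRNA was quantified by TaqMan qRT-PCR, normalized to ACTB, GAPDH and POLR2A, with bidirectional fitting versus DMSO.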

Read-out in assay [3]: Lipoprotein lipase (LPL), LPL (gene 4023)
The assay is described as follows: LTEA_HepaRG_LPL: Life Technologies and Expression Analysis (LTEA) Assay for Lipoprotein lipase (LPL) using HepaRG (AID 2283515). The method in brief: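 Differentiated human HepaRG cells in serum-free induction medium were exposed in duplicate for 48 h to eight half-log concentrations (top 100 uM) in 0.5% DMSO. LPL mRNA was quantified by TaqMan qRT-PCR, normalized to ACTB, GAPDH and POLR2A.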

Read-out in assay [4]: MicroRNA 122 (MIR122), gene 406906
The assay is described as follows: LTEA_HepaRG_MIR122: Life Technologies and Expression Analysis (LTEA) Assay for MicroRNA 122 (MIR122) using HepaRG (AID 2283516). Note: the transcript read is the microRNA miR-122. The method in brief:
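Differentiated human HepaRG cells were exposed 48 h in serum-free induction medium to eight half-log concentrations (top 100 uM, 0.5% DMSO). Transcript level was measured by TaqMan qRT-PCR, normalized to ACTB, GAPDH and POLR2A, and fitted bidirectionally versus DMSO.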

Read-out in assay [5]: matrix metalloproteinase-10 (MMP10), MMP10 (gene 4319)
The assay is described as follows: LTEA_HepaRG_MMP10: Life Technologies and Expression Analysis (LTEA) Assay for matrix metalloproteinase-10 (MMP10) using HepaRG (AID 2283517). A digest of the protocol: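 HepaRG, collagen I, ~100,000 cells/well; serum-free induction medium; 48 h exposure, duplicate, 8-pt half-log to 100 uM, 0.5% DMSO. Readout: TaqMan qRT-PCR, normalized to ACTB/GAPDH/POLR2A; bidirectional fit vs DMSO.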

Read-out in the next assay: MYC, MYC (gene 4609)
The assay is described as follows: LTEA_HepaRG_MYC: Life Technologies and Expression Analysis (LTEA) Assay for MYC using HepaRG (AID 2283518). The method in brief: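 Expression changes were scored by TaqMan qRT-PCR with ACTB, GAPDH and POLR2A normalization. Cultures in serum-free induction medium received duplicate 8-point concentration series, highest 100 uM, for 48 h; DMSO (0.5%) served as baseline.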

Read-out in assay [6]: matrix metalloproteinase-3 (MMP3), MMP3 (gene 4314)
The assay is described as follows: LTEA_HepaRG_MMP3: Life Technologies and Expression Analysis (LTEA) Assay for matrix metalloproteinase-3 (MMP3) using HepaRG (AID 2283519). The method in brief: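 Differentiated human HepaRG cells, plated 48 h on collagen I, were exposed in duplicate for 48 h in serum-free induction medium to eight half-log concentrations up to 100 uM in 0.5% DMSO. MMP3 mRNA was quantified by TaqMan qRT-PCR, normalised to ACTB, GAPDH and POLR2A.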

Read-out in assay [7]: Paternally Expressed 10 (PEG10), PEG10 (gene 23089)
The assay is described as follows: LTEA_HepaRG_PEG10: Life Technologies and Expression Analysis (LTEA) Assay for Paternally Expressed 10 (PEG10) using HepaRG (AID 2283520). A digest of the protocol: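 Differentiated HepaRG cells, plated 48 h then switched to serum-free induction medium, were exposed in duplicate for 48 h to eight half-log concentrations topping at 100 uM in 0.5% DMSO. PEG10 mRNA was quantified by TaqMan qRT-PCR, normalised to ACTB, GAPDH and POLR2A.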

Read-out in assay [8]: Nuclear factor NF-kappa-B p105 subunit (Homo sapiens) (UniProt P19838)
The assay is described as follows: LTEA_HepaRG_NFKB1: Life Technologies and Expression Analysis (LTEA) Assay for Nuclear Factor Kappa B Subunit 1 (NFKB1) using HepaRG (AID 2283521).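 Note: TaqMan qRT-PCR transcript normalised to ACTB GAPDH and POLR2A housekeeping genes.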 The method in brief:
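Human HepaRG cells receive eight half-log concentrations, highest 100 uM, for 48 h. NFKB1 expression is then quantified by qRT-PCR and analysed for up- or down-regulation relative to 0.5% DMSO vehicle.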

Read-out in assay [9]: Protein phosphatase 2A (PPP2R4), PTPA (gene 5524)
The assay is described as follows: LTEA_HepaRG_PPP2R4: Life Technologies and Expression Analysis (LTEA) Assay for Protein phosphatase 2A (PPP2R4) using HepaRG (AID 2283522). A digest of the protocol:
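Differentiated HepaRG cells in serum-free induction medium were exposed in duplicate for 48 h to eight concentrations, top 100 uM with half-log dilutions, in 0.5% DMSO. PPP2R4 mRNA was quantified by TaqMan qRT-PCR, normalized to ACTB, GAPDH and POLR2A.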

Read-out in assay [10]: Phosphatase and tensin (PTEN), PTEN (gene 5728)
The assay is described as follows: LTEA_HepaRG_PTEN: Life Technologies and Expression Analysis (LTEA) Assay for Phosphatase and tensin (PTEN) using HepaRG (AID 2283523). A digest of the protocol:
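Differentiated human HepaRG cells, plated 48 h then switched to serum-free induction medium, were exposed in duplicate for 48 h to eight half-log concentrations up to 100 uM in 0.5% DMSO. PTEN mRNA measured by TaqMan qRT-PCR, normalized to ACTB/GAPDH/POLR2A, bidirectional fit versus DMSO.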

Read-out in assay [11]: solute carrier (SLC22A1), SLC22A1 (gene 6580)
The assay is described as follows: LTEA_HepaRG_SLC22A1: Life Technologies and Expression Analysis (LTEA) Assay for solute carrier (SLC22A1) using HepaRG (AID 2283524). The method in brief: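 Human HepaRG cells were plated 48 h, switched to serum-free induction medium, then exposed in duplicate for 48 h to 8-point half-log series from 100 uM in 0.5% DMSO. SLC22A1 mRNA measured by qRT-PCR, normalized to ACTB/GAPDH/POLR2A, fitted bidirectionally versus DMSO.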

Read-out in assay [12]: Pyruvate Dehydrogenase Kinase 4 (PDK4), PDK4 (gene 5166)
The assay is described as follows: LTEA_HepaRG_PDK4: Life Technologies and Expression Analysis (LTEA) Assay for Pyruvate Dehydrogenase Kinase 4 (PDK4) using HepaRG (AID 2283525). The method in brief:
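Differentiated human HepaRG cells, pre-cultured 48 h, were exposed in duplicate for 48 h in serum-free induction medium to eight half-log concentrations up to 100 uM in 0.5% DMSO. PDK4 mRNA was quantified by qRT-PCR, normalized to ACTB, GAPDH and POLR2A, bidirectional fitting versus DMSO.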

Read-out in assay [13]: NAD(P)H dehydrogenase [quinone] 1 (NQO1), NQO1 (gene 1728)
The assay is described as follows: LTEA_HepaRG_NQO1: Life Technologies and Expression Analysis (LTEA) Assay for NAD(P)H dehydrogenase [quinone] 1 (NQO1) using HepaRG (AID 2283526). The method in brief:
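Differentiated HepaRG cells, plated 48 h and then switched to serum-free induction medium, were exposed in duplicate for 48 h to 8-point half-log concentrations up to 100 uM in 0.5% DMSO. mRNA measured by qRT-PCR, normalized to ACTB, GAPDH, POLR2A; bidirectional fit versus DMSO.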

Read-out in assay [14]: Nuclear factor erythroid 2-related factor 2 (Homo sapiens) (UniProt Q16236)
The assay is described as follows: LTEA_HepaRG_NFE2L2: Life Technologies and Expression Analysis (LTEA) Assay for Nuclear factor erythroid 2-related factor 2 (NFE2L2) Transcription Factor using HepaRG (AID 2283527).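 Note: TaqMan qRT-PCR transcript level normalised to ACTB GAPDH and POLR2A housekeeping genes.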 A digest of the protocol: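 Differentiated human HepaRG cells in serum-free induction medium were exposed for 48 h to eight concentrations (top 100 uM, half-log dilutions, 0.5% DMSO), in duplicate. NFE2L2 mRNA was quantified by TaqMan qRT-PCR, normalized to ACTB, GAPDH and POLR2A, with bidirectional fitting versus DMSO.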

Read-out in assay [15]: succinate dehydrogenase complex iron sulfur subunit B (SDHB), SDHB (gene 6390)
The assay is described as follows: LTEA_HepaRG_SDHB: Life Technologies and Expression Analysis (LTEA) Assay for succinate dehydrogenase complex iron sulfur subunit B (SDHB) using HepaRG (AID 2283528). The method in brief:
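A human HepaRG culture in serum-free induction medium received test chemicals for 48 h over an eight-point range capped at 100 uM. SDHB expression change was quantified by qRT-PCR.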

Read-out in assay [16]: Signal transducer and activator of transcription 3 (Homo sapiens) (UniProt P40763)
The assay is described as follows: LTEA_HepaRG_STAT3: Life Technologies and Expression Analysis (LTEA) Assay for Signal transducer and activator of transcription (STAT3) using HepaRG (AID 2283529). A digest of the protocol:
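Differentiated human HepaRG cells in serum-free induction medium were exposed in duplicate for 48 h to eight half-log concentrations up to 100 uM in 0.5% DMSO. STAT3 mRNA was quantified by TaqMan qRT-PCR, normalized to ACTB, GAPDH and POLR2A, and fitted bidirectionally against DMSO.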

Read-out in assay [17]: sulfotransferase 2A1 (SULT2A1), SULT2A1 (gene 6822)
The assay is described as follows: LTEA_HepaRG_SULT2A1: Life Technologies and Expression Analysis (LTEA) Assay for sulfotransferase 2A1 (SULT2A1) using HepaRG (AID 2283531). A digest of the protocol: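 Gene-expression endpoint in a human liver cell line: SULT2A1 mRNA change after 48 h chemical treatment, curves fitted in both directions relative to 0.5% DMSO vehicle. Concentrations spanned eight half-log steps from 100 uM.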

Read-out in assay [18]: Transforming Growth Factor (TGFA), TGFA (gene 7039)
The assay is described as follows: LTEA_HepaRG_TGFA: Life Technologies and Expression Analysis (LTEA) Assay for Transforming Growth Factor (TGFA) using HepaRG (AID 2283532). A digest of the protocol: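 Differentiated human HepaRG cells, plated 48 h then switched to serum-free induction medium, were exposed in duplicate for 48 h to 8-point half-log series from 100 uM in 0.5% DMSO. TGFA mRNA measured by qRT-PCR, normalized to ACTB/GAPDH/POLR2A, bidirectional fit versus DMSO.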

Read-out in assay [19]: solute carrier (SLCO1B1), SLCO1B1 (gene 10599)
The assay is described as follows: LTEA_HepaRG_SLCO1B1: Life Technologies and Expression Analysis (LTEA) Assay for solute carrier (SLCO1B1) using HepaRG (AID 2283530). The method in brief:
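Human HepaRG cultures treated for 48 h with an eight-concentration half-log series topping at 100 uM; SLCO1B1 measured by qRT-PCR and fitted bidirectionally relative to DMSO.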

The AC50 is the concentration at which the activity in the assay is half-maximal.

The structures appear in SMILES notation. Activity calls are given as the source filed them. Rule for the calls: active = hit-call score of the fitted dose curve at least 0.9, where 1 is the maximum; inactive = score below 0.9.

Chain of Signal transducer and activator of transcription 3 (Homo sapiens) (P40763 whole entry, looked up): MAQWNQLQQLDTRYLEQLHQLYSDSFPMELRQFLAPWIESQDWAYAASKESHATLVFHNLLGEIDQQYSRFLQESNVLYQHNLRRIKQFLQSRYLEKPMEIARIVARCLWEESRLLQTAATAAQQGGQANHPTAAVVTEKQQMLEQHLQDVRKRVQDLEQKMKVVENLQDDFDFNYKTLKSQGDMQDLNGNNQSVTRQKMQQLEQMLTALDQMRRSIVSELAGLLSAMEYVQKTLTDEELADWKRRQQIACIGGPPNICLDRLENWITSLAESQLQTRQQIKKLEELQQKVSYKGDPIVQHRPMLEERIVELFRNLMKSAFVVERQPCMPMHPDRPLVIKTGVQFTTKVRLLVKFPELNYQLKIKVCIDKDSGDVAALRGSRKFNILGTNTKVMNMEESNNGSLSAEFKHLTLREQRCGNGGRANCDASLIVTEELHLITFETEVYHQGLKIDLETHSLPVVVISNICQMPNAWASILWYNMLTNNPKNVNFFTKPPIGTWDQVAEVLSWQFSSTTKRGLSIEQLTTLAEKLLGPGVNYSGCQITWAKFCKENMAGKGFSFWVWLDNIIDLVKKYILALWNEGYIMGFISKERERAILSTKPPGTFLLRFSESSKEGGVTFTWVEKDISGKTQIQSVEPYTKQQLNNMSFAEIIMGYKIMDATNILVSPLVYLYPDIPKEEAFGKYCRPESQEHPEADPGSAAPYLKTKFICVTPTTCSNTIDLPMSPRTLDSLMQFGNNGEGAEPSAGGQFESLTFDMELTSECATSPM
Chain of Nuclear factor erythroid 2-related factor 2 (Homo sapiens) (Q16236 whole entry, looked up): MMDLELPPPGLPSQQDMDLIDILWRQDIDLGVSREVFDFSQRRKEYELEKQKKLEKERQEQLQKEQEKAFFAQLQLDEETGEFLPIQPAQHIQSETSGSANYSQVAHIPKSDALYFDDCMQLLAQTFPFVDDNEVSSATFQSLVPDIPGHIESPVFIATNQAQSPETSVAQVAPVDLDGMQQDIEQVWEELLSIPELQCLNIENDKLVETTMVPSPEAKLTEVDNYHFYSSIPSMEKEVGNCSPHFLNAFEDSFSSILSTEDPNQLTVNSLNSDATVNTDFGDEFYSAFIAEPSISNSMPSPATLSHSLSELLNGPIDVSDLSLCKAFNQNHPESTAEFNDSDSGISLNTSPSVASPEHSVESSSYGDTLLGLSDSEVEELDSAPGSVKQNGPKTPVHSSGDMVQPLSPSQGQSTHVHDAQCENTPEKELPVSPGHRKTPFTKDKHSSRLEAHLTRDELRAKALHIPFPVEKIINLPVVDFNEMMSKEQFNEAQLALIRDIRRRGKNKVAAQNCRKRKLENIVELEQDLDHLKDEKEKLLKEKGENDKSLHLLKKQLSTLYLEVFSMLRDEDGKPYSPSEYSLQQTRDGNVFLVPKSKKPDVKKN
Chain of Nuclear factor NF-kappa-B p105 subunit (Homo sapiens) (P19838 whole entry, looked up): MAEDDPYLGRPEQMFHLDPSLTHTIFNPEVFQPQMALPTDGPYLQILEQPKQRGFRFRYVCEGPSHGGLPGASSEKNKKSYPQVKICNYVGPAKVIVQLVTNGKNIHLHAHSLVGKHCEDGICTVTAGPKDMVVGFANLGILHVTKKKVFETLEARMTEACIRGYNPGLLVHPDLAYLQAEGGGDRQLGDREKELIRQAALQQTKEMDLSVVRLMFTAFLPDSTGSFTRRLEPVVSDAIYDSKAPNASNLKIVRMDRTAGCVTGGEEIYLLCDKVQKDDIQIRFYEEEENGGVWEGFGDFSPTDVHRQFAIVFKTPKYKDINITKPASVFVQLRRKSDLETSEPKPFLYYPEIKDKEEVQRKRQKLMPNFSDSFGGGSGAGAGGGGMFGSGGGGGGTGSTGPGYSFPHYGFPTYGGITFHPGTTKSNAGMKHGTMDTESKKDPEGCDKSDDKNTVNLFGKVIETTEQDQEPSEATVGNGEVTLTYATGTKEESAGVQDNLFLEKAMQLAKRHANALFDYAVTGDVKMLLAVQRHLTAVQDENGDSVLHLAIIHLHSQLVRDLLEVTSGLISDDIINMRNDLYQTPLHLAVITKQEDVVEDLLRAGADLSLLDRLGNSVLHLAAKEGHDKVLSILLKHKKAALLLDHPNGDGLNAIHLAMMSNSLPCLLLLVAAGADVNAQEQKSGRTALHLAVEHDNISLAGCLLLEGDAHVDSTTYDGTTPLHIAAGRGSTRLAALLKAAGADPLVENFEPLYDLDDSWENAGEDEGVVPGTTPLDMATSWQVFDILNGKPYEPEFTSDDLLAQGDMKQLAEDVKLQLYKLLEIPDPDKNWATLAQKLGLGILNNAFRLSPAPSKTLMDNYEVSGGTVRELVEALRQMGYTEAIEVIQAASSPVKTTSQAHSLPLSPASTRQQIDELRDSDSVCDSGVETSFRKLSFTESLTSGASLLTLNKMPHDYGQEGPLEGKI

In the case of `CCCCCCCCCCCCCCCO`, the outcome in assay [1] is “inactive”; in [2], “inactive”; in assay [3] it was “inactive”; in [4] it was “inactive”; in assay [5], “inactive”; in the assay with MYC, MYC (gene 4609), “inactive”. For the same molecule, the call in assay [6], in assay [7], in assay [8], in [9], in assay [10] and in [11] was inactive. Further, the molecule was classed as inactive in assay [12], in assay [13], in assay [14], in assay [15], in assay [16] and in assay [17]. In addition, the molecule was classed as inactive in assay [18].
`O=C(O)c1cccc(Oc2ccccc2)c1`: the outcome was “inactive” in assay [1]; “inactive” in assay [2]; “inactive” in assay [3]; “inactive” in [4]; “inactive” in [5]; “inactive” in the assay with MYC, MYC (gene 4609). Moreover, the molecule was called inactive in assay [7], in assay [8], in [9], in assay [10], in assay [11] and in assay [13]. Also, the outcome in assay [14], in [15], in assay [16], in [19], in assay [17] and in assay [18] was inactive. Further, the AC50 in [12] was 50 µM (active).
Turning to `Cc1ccc(S(=O)(=O)O)cc1C`, the outcome in [1] was “inactive”; in assay [2] it was “inactive”; in assay [3], “inactive”; in assay [4], “inactive”; in assay [5], “inactive”; in the assay with MYC, MYC (gene 4609), “inactive”. The molecule was called inactive in assay [6], in [7], in assay [9], in assay [10], in assay [11] and in assay [12]. Moreover, the molecule was called inactive in assay [13], in assay [14], in [15], in assay [16], in [19] and in [17]. Also, the result in assay [18] was inactive.
